Assay results: PMC9911399, “Two distinct binding modes provide the RNA-binding protein RbFox with extraordinary sequence specificity”
Where a chain is given by its changes, count along the chain named. The full ranking holds about 16,000 sequences; the median of “ka relative to ugcaugu” is about 0.0091, and the highest 2% start at about 0.032. Shown is part of a subset that was picked to be rich in the highest values.

T1: RBFOX1 RRM (Homo sapiens, UniProt Q9NWB1 109-208)
T1 sequence: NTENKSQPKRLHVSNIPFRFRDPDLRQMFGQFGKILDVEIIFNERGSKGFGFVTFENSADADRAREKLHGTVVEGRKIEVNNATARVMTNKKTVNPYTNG

B1: GGAAUGA (DNA:RNA)
RNA: GGGAGACCGGAAUUCAGAUUGUCCGGAAUGAUUAAAUCCCGUCGUAGCCACCA
DNA 1: CAATCTGAATTCCGGTCTCCC
DNA 2: TGGTGGCTACGACGGGATT
B2: GGAUGAA (DNA:RNA)
RNA: B1 RNA with A28U, U29G, G30A
DNA 1: CAATCTGAATTCCGGTCTCCC
DNA 2: TGGTGGCTACGACGGGATT
B3: GAAAUGA (DNA:RNA)
RNA: B1 RNA with G26A
DNA 1: CAATCTGAATTCCGGTCTCCC
DNA 2: TGGTGGCTACGACGGGATT
B4: GGGAUGA (DNA:RNA)
RNA: B1 RNA with A27G
DNA 1: CAATCTGAATTCCGGTCTCCC
DNA 2: TGGTGGCTACGACGGGATT
B5: CGGAUGA (DNA:RNA)
RNA: B1 RNA with G25C, A27G
DNA 1: CAATCTGAATTCCGGTCTCCC
DNA 2: TGGTGGCTACGACGGGATT
B6: UCACGAG (DNA:RNA)
RNA: B1 RNA with G25U, G26C, A28C, U29G, G30A, A31G
DNA 1: CAATCTGAATTCCGGTCTCCC
DNA 2: TGGTGGCTACGACGGGATT
B7: GCGUGGA (DNA:RNA)
RNA: B1 RNA with G26C, A27G, A28U, U29G
DNA 1: CAATCTGAATTCCGGTCTCCC
DNA 2: TGGTGGCTACGACGGGATT
B8: GGAAGUG (DNA:RNA)
RNA: B1 RNA with U29G, G30U, A31G
DNA 1: CAATCTGAATTCCGGTCTCCC
DNA 2: TGGTGGCTACGACGGGATT
B9: UGGCACC (DNA:RNA)
RNA: B1 RNA with G25U, A27G, A28C, U29A, G30C, A31C
DNA 1: CAATCTGAATTCCGGTCTCCC
DNA 2: TGGTGGCTACGACGGGATT
B10: ACGUCGU (DNA:RNA)
RNA: B1 RNA with G25A, G26C, A27G, A28U, U29C, A31U
DNA 1: CAATCTGAATTCCGGTCTCCC
DNA 2: TGGTGGCTACGACGGGATT
B11: ACCACGU (DNA:RNA)
RNA: B1 RNA with G25A, G26C, A27C, U29C, A31U
DNA 1: CAATCTGAATTCCGGTCTCCC
DNA 2: TGGTGGCTACGACGGGATT
B12: AGGCACG (DNA:RNA)
RNA: B1 RNA with G25A, A27G, A28C, U29A, G30C, A31G
DNA 1: CAATCTGAATTCCGGTCTCCC
DNA 2: TGGTGGCTACGACGGGATT
B13: GGCACGU (DNA:RNA)
RNA: B1 RNA with A27C, U29C, A31U
DNA 1: CAATCTGAATTCCGGTCTCCC
DNA 2: TGGTGGCTACGACGGGATT
B14: GGGCACG (DNA:RNA)
RNA: B1 RNA with A27G, A28C, U29A, G30C, A31G
DNA 1: CAATCTGAATTCCGGTCTCCC
DNA 2: TGGTGGCTACGACGGGATT
B15: GGGGCAC (DNA:RNA)
RNA: B1 RNA with A27G, A28G, U29C, G30A, A31C
DNA 1: CAATCTGAATTCCGGTCTCCC
DNA 2: TGGTGGCTACGACGGGATT
B16: AGGCACC (DNA:RNA)
RNA: B1 RNA with G25A, A27G, A28C, U29A, G30C, A31C
DNA 1: CAATCTGAATTCCGGTCTCCC
DNA 2: TGGTGGCTACGACGGGATT
B17: GGGCACC (DNA:RNA)
RNA: B1 RNA with A27G, A28C, U29A, G30C, A31C
DNA 1: CAATCTGAATTCCGGTCTCCC
DNA 2: TGGTGGCTACGACGGGATT
B18: AGCCACG (DNA:RNA)
RNA: B1 RNA with G25A, A27C, A28C, U29A, G30C, A31G
DNA 1: CAATCTGAATTCCGGTCTCCC
DNA 2: TGGTGGCTACGACGGGATT
B19: UGGCACG (DNA:RNA)
RNA: B1 RNA with G25U, A27G, A28C, U29A, G30C, A31G
DNA 1: CAATCTGAATTCCGGTCTCCC
DNA 2: TGGTGGCTACGACGGGATT
B20: UGGCAGA (DNA:RNA)
RNA: B1 RNA with G25U, A27G, A28C, U29A
DNA 1: CAATCTGAATTCCGGTCTCCC
DNA 2: TGGTGGCTACGACGGGATT

biological target: T1, RBFOX1 RRM; assay: EMSA; HiTS-Eq, 1 nM pool, 10 min; buffer printed only for the single-RNA assays: 10 mM Tris pH 7.5, 150 mM NaCl, 3.4 mM EDTA, 0.001% NP-40, 30 C; conditions: tags: His6 N-terminal (pET28a); label: 5' 32P
Outline: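 These values rest on relative association constants, computed from read-count changes of each RNA species versus the control reaction and normalised to the cognate motif. Reads came from free RNA recovered by 8% native PAGE after purified RbFox RRM (wild type or mutant) at increasing concentrations was equilibrated for 10 min in 50 µL with 1 nM of a 5′-radiolabelled pool with 7 randomized nucleotides and DNA-annealed flanks.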

First: B1
Second: B2
The binding signal of the first is higher: 0.0487 KA relative to UGCAUGU for the first, 0.0174 KA relative to UGCAUGU for the second.

First: B3
Second: B4
The binding signal of the first is lower: 0.0134 KA relative to UGCAUGU for the first, 0.0379 KA relative to UGCAUGU for the second.

First: B5
Second: B6
The binding signal of the first is higher: 0.0221 KA relative to UGCAUGU for the first, 0.0108 KA relative to UGCAUGU for the second.

First: B7
Second: B8
The binding signal of the first is lower: 0.0179 KA relative to UGCAUGU for the first, 0.0211 KA relative to UGCAUGU for the second.

First: B9
Second: B10
The binding signal of the first is higher: 0.0134 KA relative to UGCAUGU for the first, 0.00803 KA relative to UGCAUGU for the second.

Compared with B11, B12 is higher in binding signal: 0.00412 KA relative to UGCAUGU for the first, 0.0414 KA relative to UGCAUGU for the second.

First: B13
Second: B14
The binding signal of the first is higher: 0.0321 KA relative to UGCAUGU for the first, 0.0317 KA relative to UGCAUGU for the second.

Compared with B15, B16 is lower in binding signal: 0.0252 KA relative to UGCAUGU for the first, 0.00933 KA relative to UGCAUGU for the second.

Compared with B17, B18 is lower in binding signal: 0.0223 KA relative to UGCAUGU for the first, 0.00567 KA relative to UGCAUGU for the second.

First: B19
Second: B20
The binding signal of the first is higher: 0.0541 KA relative to UGCAUGU for the first, 0.0265 KA relative to UGCAUGU for the second.
